Data as given in PubChem BioAssay (Tox21).
Inconclusive results are not listed. Active and inactive are the calls of the source. Unless noted, calls come from the whole dose curve; as a rule, active = well fitted curve in the direction sought with a large enough effect in the repeat runs; inconclusive = weak or mixed curves; inactive = no such curve, though single readings can be large; an effect the other way counts as inactive or inconclusive.

What was measured:
[1] = qHTS assay for small molecule agonists of the p53 signaling pathway (AID 651631; calls by dose curve; note: nearly all actives have a fitted effect of over 15% in size; note: potency is the fitted concentration of half-maximal effect)
How it was run: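 Fluorescence intensity from cleaved LiveBLAzer B/G substrate (2 h, room temperature) served as the signal. Beforehand, HCT-116 reporter cells bearing p53 response elements were treated 16 h at 37 °C with DMSO-dissolved compounds.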

[2] = qHTS assay for small molecules that induce genotoxicity in human embryonic kidney cells expressing luciferase-tagged ATAD5 (AID 651632); note: nearly all actives have a fitted effect of over 15% in size
How it was run: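 Genotoxicity read-out via ATAD5-luciferase: HEK293T cells, 16 hr compound incubation at 37C, Amplite detection.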

[3] = qHTS assay for small molecule agonists of the p53 signaling pathway - cell viability (AID 651633; calls by dose curve;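 note: p53RE-bla HCT reporter cells with a stable beta-lactamase p53 reporter; series mostly up to about 83 µM; nearly all actives have a fitted effect of over 30% in size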)
How it was run: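 Viability counter-read: CellTiter-Glo luminescence (30 min, room temperature) in the same p53RE-bla plates. These plates had been exposed to compounds for 16 h at 37 C.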

[4] = qHTS assay to test for compound auto fluorescence at 590 nm (red) in HepG2 cells (AID 720674)
How it was run: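 Red autofluorescence (Ex/Em 540/590 nm, Rose Bengal sodium equivalents) was measured in HepG2 cells, 2,000 per well in MEM plus 10% FBS, plated overnight at 37 C. Readings were taken 1 hr after adding 23 nL compound or DMSO, at 37 C and 5% CO2.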

[5] = qHTS assay to test for compound auto fluorescence at 535 nm (green) in HepG2 cells (AID 720675)
[6] = qHTS assay to test for compound auto fluorescence at 460 nm (blue) in HEK293 cells (AID 720678)
How it was run: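 HEK293 cells (2,000/well, medium with 10% dialyzed FBS) attached 4-5 hr, then exposed to compound overnight at 37C, 5% CO2. Blue fluorescence read at 405/460 nm, with triamterene as reference fluorophore.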

[7] = qHTS assay to test for compound auto fluorescence at 590 nm (red) in HEK293 cells (AID 720679)
How it was run: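 HEK293 cells (2,000/well, 10% dialyzed FBS) attached 4-5 hr, then dosed with compound or DMSO and incubated overnight at 37C, 5% CO2. Red fluorescence read at 540/590 nm, Rose Bengal sodium as reference fluorophore.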

[8] = qHTS assay to test for compound auto fluorescence at 535 nm (green) in HEK293 cells (AID 720680)
[9] = qHTS assay to test for compound auto fluorescence at 460 nm (blue) in HEK293 cell free culture (AID 720681)
How it was run: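 Blue fluorescence (Ex 405/Em 460 nm, triamterene-equivalent) was read immediately after pin transfer of compound or DMSO into medium (DMEM, 10% FBS) without cells.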

[10] = qHTS assay to test for compound auto fluorescence at 535 nm (green) in HEK293 cell free culture (AID 720682)
How it was run: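 Intrinsic compound fluorescence is measured in culture medium containing 10% FBS, with excitation at 485 nm and detection at 535 nm, referenced to fluorescein.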

[11] = qHTS assay to test for compound auto fluorescence at 590 nm (red) in HEK293 cell free culture (AID 720683)
How it was run: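 Red-channel autofluorescence of compounds in culture medium (DMEM, 10% FBS), no cells, measured at 540/590 nm. Rose Bengal sodium is the reference fluorophore for equivalence.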

[12] = qHTS assay to test for compound auto fluorescence at 460 nm (blue) in HepG2 cell free culture (AID 720685)
How it was run: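 Compound (23 nL) or DMSO pinned into cell-free MEM with 10% FBS; blue fluorescence read at 405/460 nm excitation/emission, expressed as auto-fluorescence equivalency to triamterene.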

[13] = qHTS assay to test for compound auto fluorescence at 535 nm (green) in HepG2 cell free culture (AID 720686)
[14] = qHTS assay to test for compound auto fluorescence at 460 nm (blue) in HepG2 cells (AID 720687)
How it was run: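 Blue-channel autofluorescence (Ex/Em 405/460 nm, triamterene-equivalent) was measured after 1 hr compound exposure at 37 C, 5% CO2. Cells were HepG2, plated overnight at 37 C in MEM plus 10% FBS.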

[15] = qHTS assay for small molecule disruptors of the mitochondrial membrane potential - cell viability (AID 720634; calls by dose curve;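 note: human HepG2 liver cancer cells; series mostly up to about 83 µM; nearly all actives have a fitted effect of over 20% in size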)
How it was run: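 Human hepatoma HepG2 cells were treated for 1 hr with test chemicals, then given m-MPI dye and CellTiter-Glo. Cell viability reflects luminescence proportional to cellular ATP.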

[16] = qHTS assay for small molecule disruptors of the mitochondrial membrane potential (AID 720635); note: potency is the fitted concentration of half-maximal effect
How it was run: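 Mitochondrial membrane potential tracked with Mito-MPS dye, red aggregates (ex 540/em 590 nm) against green monomers (ex 490/em 535 nm). Compound treatment 1 hr at 37C, dye 30 min in HepG2.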

[17] = biological target: Glucocorticoid receptor (Homo sapiens) (UniProt P04150); assay: qHTS assay to identify small molecule agonists of the glucocorticoid receptor (GR) signaling pathway (AID 720691; active = well fitted activation curve with a large enough effect in the signal ratio in the repeat runs, not every such curve was filed as active; the % refers to the signal ratio)
Glucocorticoid receptor (Homo sapiens), sequence (P04150 whole entry, looked up): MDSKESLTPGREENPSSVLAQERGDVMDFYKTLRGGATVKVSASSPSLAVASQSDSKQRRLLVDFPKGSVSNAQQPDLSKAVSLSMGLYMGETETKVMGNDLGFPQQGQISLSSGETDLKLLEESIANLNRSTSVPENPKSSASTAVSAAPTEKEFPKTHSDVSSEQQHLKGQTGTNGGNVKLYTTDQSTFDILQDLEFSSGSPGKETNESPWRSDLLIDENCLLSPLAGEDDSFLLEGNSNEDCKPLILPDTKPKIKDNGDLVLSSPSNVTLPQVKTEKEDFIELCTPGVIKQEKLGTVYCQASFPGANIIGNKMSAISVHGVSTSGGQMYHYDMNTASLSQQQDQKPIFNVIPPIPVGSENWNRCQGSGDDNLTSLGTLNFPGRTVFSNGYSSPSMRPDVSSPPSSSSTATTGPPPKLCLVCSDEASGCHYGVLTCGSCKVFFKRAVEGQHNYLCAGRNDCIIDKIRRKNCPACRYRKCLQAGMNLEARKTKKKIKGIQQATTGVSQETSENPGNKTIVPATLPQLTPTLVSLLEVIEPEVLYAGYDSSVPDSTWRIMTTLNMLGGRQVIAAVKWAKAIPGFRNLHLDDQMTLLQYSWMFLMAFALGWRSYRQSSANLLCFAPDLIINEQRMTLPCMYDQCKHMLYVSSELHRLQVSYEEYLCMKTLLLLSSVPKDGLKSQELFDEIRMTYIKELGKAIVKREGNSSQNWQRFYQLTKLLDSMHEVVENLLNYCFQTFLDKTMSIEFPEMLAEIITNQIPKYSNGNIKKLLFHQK
How it was run: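 Beta-lactamase reporter activity, read as fluorescence intensity, was measured in GR-bla HeLa cells exposed to compounds for 18 h at 37 C and then loaded with LiveBLAzer B/G FRET substrate for 2 h at room temperature.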

[18] = qHTS assay to test for compound auto fluorescence at 590 nm (red) in HepG2 cell free culture (AID 720684)
How it was run: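 Plate contents were MEM with 10% FBS plus test compound or DMSO, no cells. Fluorescence was recorded with 540 nm excitation and 590 nm emission.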

[19] = biological target: Glucocorticoid receptor (Homo sapiens) (UniProt P04150); assay: qHTS assay to identify small molecule antagonists of the glucocorticoid receptor (GR) signaling pathway (AID 720692; active = well fitted inhibition curve with a large enough effect in the signal ratio in the repeat runs, not every such curve was filed as active; the % refers to the signal ratio)
How it was run: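 Fluorescence from cleaved LiveBLAzer B/G FRET substrate reports GRE-driven beta-lactamase in HeLa cells; compounds are tested against 5 nM dexamethasone (final) over 18 h at 37 C, substrate incubation 2 h at room temperature.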

[20] = qHTS assay for small molecules that induce genotoxicity in human embryonic kidney cells expressing luciferase-tagged ATAD5 - cell viability (AID 651634; calls by dose curve; note: nearly all actives have a fitted effect of over 25% in size)
How it was run: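 Live-cell protease activity (CellTiter-Fluor, fluorescence) indicates viability. HEK293T cells with luciferase-tagged ATAD5; 15.5 hr compound treatment at 37C.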
% is set by controls: 0 for no effect and ±100 for the full control effect.

CCCCOC(=O)c1ccccc1C(=O)OCC(CC)CCCC (configuration not stated)
inactive: Potency [2] | Potency [3] | outcome [4] | outcome [5] | Potency [6] | outcome [7] | outcome [8] | Potency [9] | outcome [10] | outcome [11] | Potency [12] | outcome [13] | Potency [14]
active: Potency [1] 54.5 µM

CNS(=O)(=O)Cc1ccc2[nH]cc(CCN(C)C)c2c1
inactive: Potency [1] | Potency [2] | Potency [3] | Potency [15] | outcome [4] | outcome [5] | Potency [6] | outcome [7] | outcome [8] | Potency [9] | outcome [10] | outcome [11] | outcome [13] | Potency [14] | Potency [17]
active: Potency [16] 29.8 µM

CC(C)(C)C1CCCCC1O (configuration not stated)
inactive: Potency [1] | Potency [2] | Potency [3] | Potency [15] | Potency [16] | outcome [4] | outcome [5] | Potency [6] | outcome [7] | outcome [8] | Potency [9] | outcome [10] | outcome [11] | outcome [18] | Potency [12] | outcome [13] | Potency [14] | Potency [17] | Potency [19]

CCCCCCCCCC(=O)OCC
inactive: Potency [1] | Potency [2] | Potency [3] | Potency [15] | Potency [16] | outcome [4] | outcome [5] | Potency [6] | outcome [7] | outcome [8] | outcome [11] | outcome [18] | Potency [12] | outcome [13] | Potency [14]

Cc1ncsc1CCO
inactive: Potency [1] | Potency [2] | Potency [20] | Potency [15] | outcome [4] | outcome [5] | Potency [6] | outcome [7] | outcome [8] | outcome [10] | outcome [11] | outcome [18] | Potency [12] | Potency [14]

Cc1ccc2c(ccc3ccccc32)c1
inactive: Potency [1] | Potency [2] | Potency [3] | Potency [20] | outcome [4] | outcome [5] | Potency [6] | outcome [7] | outcome [8] | Potency [9] | outcome [10] | outcome [11] | outcome [18] | outcome [13] | Potency [14]

CCCCCCCCCCCCCCC1CO1 (configuration not stated)
inactive: Potency [1] | Potency [2] | Potency [3] | Potency [20] | outcome [4] | outcome [5] | Potency [6] | outcome [7] | outcome [8] | Potency [9] | outcome [10] | outcome [11] | Potency [12] | outcome [13] | Potency [14] | Potency [17] | Potency [19]

Oc1ccc(O)c2c(O)cccc12
inactive: Potency [1] | Potency [2] | Potency [3] | Potency [20] | Potency [15] | outcome [5] | Potency [6] | outcome [7] | outcome [8] | outcome [10] | outcome [11] | outcome [18] | outcome [13] | Potency [14] | Potency [17]

C=CC(C)(CCC=C(C)C)OC(=O)c1ccccc1 (configuration not stated)
inactive: Potency [1] | Potency [2] | Potency [20] | Potency [15] | outcome [4] | outcome [5] | Potency [6] | outcome [7] | outcome [8] | Potency [9] | outcome [10] | outcome [11] | outcome [18] | Potency [12] | outcome [13] | Potency [14] | Potency [17] | Potency [19]

Cc1cc(NC(=O)C(=O)O)cc(C)c1Oc1ccc(O)c2c1CCC2
inactive: Potency [1] | Potency [2] | Potency [3] | Potency [15] | outcome [4] | outcome [5] | Potency [6] | outcome [7] | outcome [8] | Potency [9] | outcome [10] | outcome [11] | outcome [18] | Potency [12] | Potency [14] | Potency [17] | Potency [19]

CC(=O)c1ccc2c(c1)[C@H](NC(=O)c1ccc(F)cc1)[C@@H](O)C(C)(C)O2
inactive: Potency [1] | Potency [2] | Potency [3] | Potency [15] | outcome [4] | outcome [5] | Potency [6] | outcome [7] | outcome [8] | Potency [9] | outcome [10] | outcome [11] | outcome [18] | Potency [12] | outcome [13] | Potency [14] | Potency [17] | Potency [19]

CCCCC(CC)COCCCN (configuration not stated)
inactive: Potency [1] | Potency [2] | Potency [3] | Potency [20] | outcome [4] | outcome [5] | Potency [6] | outcome [7] | outcome [8] | outcome [10] | outcome [11] | outcome [18] | Potency [12] | Potency [14] | Potency [17] | Potency [19]

CC(CN)CCCN (configuration not stated)
inactive: Potency [1] | Potency [2] | Potency [3] | Potency [15] | outcome [5] | Potency [6] | outcome [7] | outcome [8] | Potency [9] | outcome [10] | outcome [11] | Potency [12] | outcome [13] | Potency [14] | Potency [17] | Potency [19]

CCCCCCCCCCCCCCCC(=O)OC/C=C(C)/C=C/C=C(C)/C=C/C1=C(C)CCCC1(C)C
inactive: Potency [1] | Potency [2] | Potency [20] | Potency [15] | Potency [16] | outcome [4] | outcome [5] | Potency [6] | outcome [7] | outcome [8] | outcome [10] | outcome [11] | outcome [18] | outcome [13] | Potency [14] | Potency [17]

CC(C)(C)c1cc(CCC(=O)OCC(COC(=O)CCc2cc(C(C)(C)C)c(O)c(C(C)(C)C)c2)(COC(=O)CCc2cc(C(C)(C)C)c(O)c(C(C)(C)C)c2)COC(=O)CCc2cc(C(C)(C)C)c(O)c(C(C)(C)C)c2)cc(C(C)(C)C)c1O
inactive: Potency [2] | Potency [3] | Potency [15] | outcome [4] | outcome [5] | Potency [6] | outcome [7] | outcome [8] | Potency [9] | outcome [10] | outcome [11] | outcome [18] | Potency [12] | Potency [14] | Potency [17] | Potency [19]

C=CC(=O)OCCOC(=O)CCC(=O)O
inactive: Potency [2] | Potency [3] | Potency [20] | Potency [15] | outcome [4] | outcome [5] | Potency [6] | outcome [7] | outcome [8] | Potency [9] | outcome [10] | outcome [11] | outcome [18] | Potency [14] | Potency [19]

CC(C)NCC(O)COc1ccc(CC(N)=O)cc1 (configuration not stated)
inactive: Potency [2] | Potency [3] | Potency [20] | Potency [15] | outcome [4] | outcome [5] | Potency [6] | outcome [7] | outcome [8] | Potency [9] | outcome [10] | outcome [11] | outcome [18] | outcome [13] | Potency [14]

CC(C(=O)O)c1ccc(C(=O)c2ccccc2)s1 (configuration not stated)
inactive: Potency [2] | Potency [3] | Potency [20] | fluorescence, % of fluorescein control [5] -0.0168% [at 18.6 µM] | fluorescence, % of triamterene [6] 0.0309% [at 18.6 µM] | fluorescence, % of fluorescent control [7] -0.0493% [at 18.6 µM] | fluorescence, % of fluorescein [8] 0.0614% [at 18.6 µM] | fluorescence, % of fluorescent control [9] -0.0527% [at 18.6 µM] | activity change [10] -0.0099% [at 18.6 µM] | fluorescence, % of fluorescent control [11] -0.0875% [at 18.6 µM] | fluorescence, % of Rose Bengal [18] 0.261% [at 18.6 µM] | fluorescence, % of fluorescent control [12] -0.006% [at 18.6 µM] | fluorescence, % of fluorescein control [13] 0.146% [at 18.6 µM] | fluorescence, % of fluorescent control [14] 0.0098% [at 18.6 µM]

OCCC1CCCCN1 (configuration not stated)
inactive: Potency [2] | Potency [3] | Potency [20] | Potency [15] | outcome [4] | outcome [5] | Potency [6] | outcome [7] | outcome [8] | Potency [9] | outcome [10] | outcome [11] | Potency [12] | outcome [13] | Potency [14] | Potency [17]
